Test results as given in PubChem BioAssay.
Calls of active or inactive are those of the source.

Columns and labels:
[1] = binders of probe aFSTL3 on microarray, primary screen, stem cell growth factor project, biochemical, small-molecule microarray, fluorescence 635/667 (AID 1064); conditions: higher = more signal;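 also: measures binding of the biotinylated anti-FSTL3 antibody to printed compounds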
[2] = binders from COS7 lysate, DM2A8 probe, primary screen, torsin A project, cell lysate, small-molecule microarray, fluorescence 635/667 (AID 1065); conditions: higher = more signal, COS7 lysate expressing mutant human TOR1A
[3] = binders of probe aFGF2 on microarray, primary screen, stem cell growth factor project, biochemical, small-molecule microarray, fluorescence 635/667 (AID 1067); conditions: higher = more signal;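 also: measures binding of biotinylated aFGF2 protein to printed compounds on slides; z-score merges feature fluorescence and signal-to-noise across triplicate slides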
[4] = binders of probe aFGF10 on microarray, primary screen, stem cell growth factor project, biochemical, small-molecule microarray, fluorescence 635/667 (AID 1071); conditions: higher = more signal;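 also: score merges 667 nm spot intensity and signal to noise from triplicate slides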
[5] = molecular target: Neurogenic locus notch homolog protein 2 (Homo sapiens) (UniProt Q04721); test: Notch2 binders on small-molecule microarrays, primary screen, biochemical, small-molecule microarray, 635 nm fluorescence, stem cell growth factors (AID 1073); conditions: Notch2 binding, higher = more signal
Sequence of Neurogenic locus notch homolog protein 2 (Homo sapiens) (Q04721 whole entry, looked up, canonical isoform): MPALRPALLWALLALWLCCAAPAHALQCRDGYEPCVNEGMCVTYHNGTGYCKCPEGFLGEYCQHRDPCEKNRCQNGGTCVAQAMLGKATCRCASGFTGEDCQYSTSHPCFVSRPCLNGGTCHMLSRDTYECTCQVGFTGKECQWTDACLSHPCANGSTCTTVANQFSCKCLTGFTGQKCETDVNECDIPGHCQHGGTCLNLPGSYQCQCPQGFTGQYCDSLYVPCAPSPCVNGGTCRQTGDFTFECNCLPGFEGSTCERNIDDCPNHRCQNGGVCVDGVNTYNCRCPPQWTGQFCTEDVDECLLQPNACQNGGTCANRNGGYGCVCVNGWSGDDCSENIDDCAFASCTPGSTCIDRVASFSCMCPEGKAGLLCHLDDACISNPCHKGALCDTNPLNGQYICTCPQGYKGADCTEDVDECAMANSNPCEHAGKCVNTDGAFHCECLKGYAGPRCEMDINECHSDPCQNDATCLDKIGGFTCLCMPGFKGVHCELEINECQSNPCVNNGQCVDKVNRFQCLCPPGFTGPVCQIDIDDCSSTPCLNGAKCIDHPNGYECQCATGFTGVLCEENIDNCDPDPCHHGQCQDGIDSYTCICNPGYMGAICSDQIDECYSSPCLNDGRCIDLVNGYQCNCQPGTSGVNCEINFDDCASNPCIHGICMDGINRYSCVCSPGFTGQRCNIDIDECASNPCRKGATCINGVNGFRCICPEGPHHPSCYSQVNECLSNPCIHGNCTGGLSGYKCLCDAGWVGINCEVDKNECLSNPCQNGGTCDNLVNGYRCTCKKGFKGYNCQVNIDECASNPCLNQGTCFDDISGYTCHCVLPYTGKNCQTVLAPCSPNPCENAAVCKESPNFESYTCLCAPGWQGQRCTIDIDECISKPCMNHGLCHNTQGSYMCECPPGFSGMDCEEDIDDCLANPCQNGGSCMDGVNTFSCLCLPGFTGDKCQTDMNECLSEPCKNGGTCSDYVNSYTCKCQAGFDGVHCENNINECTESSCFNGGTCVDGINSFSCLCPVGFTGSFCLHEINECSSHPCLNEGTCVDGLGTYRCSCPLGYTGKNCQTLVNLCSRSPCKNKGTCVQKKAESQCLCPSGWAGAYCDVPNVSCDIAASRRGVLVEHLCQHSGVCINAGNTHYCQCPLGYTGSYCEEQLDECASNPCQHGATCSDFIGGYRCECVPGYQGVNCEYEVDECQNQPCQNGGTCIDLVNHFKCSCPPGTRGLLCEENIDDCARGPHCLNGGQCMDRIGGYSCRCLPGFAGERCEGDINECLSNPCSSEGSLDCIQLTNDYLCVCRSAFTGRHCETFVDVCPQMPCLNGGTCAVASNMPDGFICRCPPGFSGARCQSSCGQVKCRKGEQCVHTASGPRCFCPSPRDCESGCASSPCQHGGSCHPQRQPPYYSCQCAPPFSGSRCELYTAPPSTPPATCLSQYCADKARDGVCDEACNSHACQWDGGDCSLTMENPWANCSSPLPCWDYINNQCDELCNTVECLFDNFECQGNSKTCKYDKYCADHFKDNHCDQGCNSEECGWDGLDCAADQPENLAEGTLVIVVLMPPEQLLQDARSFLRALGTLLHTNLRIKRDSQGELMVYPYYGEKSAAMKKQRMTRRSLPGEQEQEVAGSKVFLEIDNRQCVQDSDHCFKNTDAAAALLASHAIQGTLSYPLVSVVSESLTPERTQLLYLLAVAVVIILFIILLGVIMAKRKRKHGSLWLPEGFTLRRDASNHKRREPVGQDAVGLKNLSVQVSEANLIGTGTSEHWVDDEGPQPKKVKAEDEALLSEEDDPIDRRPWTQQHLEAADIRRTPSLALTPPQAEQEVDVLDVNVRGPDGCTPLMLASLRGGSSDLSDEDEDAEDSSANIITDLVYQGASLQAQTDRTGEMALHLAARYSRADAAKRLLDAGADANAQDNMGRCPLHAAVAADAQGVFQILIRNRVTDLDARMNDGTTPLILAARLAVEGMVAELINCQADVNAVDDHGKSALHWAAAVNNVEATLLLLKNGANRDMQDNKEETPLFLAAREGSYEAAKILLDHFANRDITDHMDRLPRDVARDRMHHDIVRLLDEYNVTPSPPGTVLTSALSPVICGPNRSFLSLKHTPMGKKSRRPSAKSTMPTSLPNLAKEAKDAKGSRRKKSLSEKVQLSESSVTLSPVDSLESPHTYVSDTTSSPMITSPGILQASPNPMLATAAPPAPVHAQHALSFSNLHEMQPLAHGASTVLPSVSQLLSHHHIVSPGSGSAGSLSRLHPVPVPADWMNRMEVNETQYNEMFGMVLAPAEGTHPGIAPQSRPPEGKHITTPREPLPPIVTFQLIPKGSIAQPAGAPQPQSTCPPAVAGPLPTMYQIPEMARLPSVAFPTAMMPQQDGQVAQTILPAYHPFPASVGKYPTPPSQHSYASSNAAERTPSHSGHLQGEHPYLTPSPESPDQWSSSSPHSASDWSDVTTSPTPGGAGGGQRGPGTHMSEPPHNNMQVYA

[6] = molecular target: Pro-neuregulin-1, membrane-bound isoform (Homo sapiens) (UniProt Q02297); test: NRG1 binders on small-molecule microarrays, primary screen, psychiatric disease protein project, biochemical, small-molecule microarray, fluorescence 635/667 (AID 1075); conditions: NRG1 binding, 635 nm fluorescence, higher = more signal;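 also: score combines 667 nm spot fluorescence with signal to noise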
[7] = test system: Neuregulin-1 EGF-like domain; test: binders of neuregulin-1 EGF-like domain, primary screen, biochemical, small-molecule microarray, 635 nm fluorescence (AID 1081); conditions: small-molecule microarray binding, higher = more signal;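 also: binding of the protein to compounds printed on small-molecule microarray slides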
[8] = FRG1 promoter luciferase signal modulators, primary screen, FRG1 inhibition for FSHD, cell-based, C2C12 myotubes, firefly/Renilla luciferase, luminescence (AID 1084); conditions: higher = more signal, called active from +8 up or from −8 down
[9] = binders of probe aFST on microarray, primary screen, stem cell growth factor project, biochemical, small-molecule microarray, fluorescence 635/667 (AID 1086); conditions: higher = more signal;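 also: score merges 667 nm fluorescence with signal-to-noise of each printed compound spot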
[10] = binders of probe aHhip on microarray, primary screen, stem cell growth factor project, biochemical, small-molecule microarray, fluorescence 635/667 (AID 1087); conditions: higher = more signal;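 also: score merges spot fluorescence at 667nm with spot signal to noise ratio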
[11] = test system: PRMT1 (protein arginine N-methyltransferase 1); test: PRMT1 binders on small-molecule microarrays, primary screen, biochemical, small-molecule microarray, 635 nm fluorescence (AID 1088); conditions: small-molecule microarray binding, higher = more signal;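 also: binding of Prmt1 protein to compounds spotted on small-molecule microarray slides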
[12] = yeast growth modulation, basal conditions, primary screen, YJM789 clinical isolate, OD600, 24 h (AID 1089);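 also: growth of clinical yeast isolate S. cerevisiae YJM 789 seeded 1000 cells per well; test concentration not given here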; conditions: S. cerevisiae YJM789 growth, higher = more signal, called active from +8 up or from −8 down
[13] = fission yeast growth modulation, primary screen, strain 972, OD600, 24 h, no modulator (AID 1090);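 also: basal condition with compound alone and no growth modifier present; test concentration not given here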; conditions: S. pombe 972 growth, higher = more signal, called active from +8 up or from −8 down
[14] = S. cerevisiae growth modulation with rapamycin, primary screen, strain BY4716, OD600, 96 h (AID 1091); conditions: higher = more signal, called active from +8 up or from −8 down; also: test concentration not given here
[15] = molecular target: Torsin-1A-interacting protein 2 (Homo sapiens) (UniProt Q8NFQ8); test: LULL1 binders on small-molecule microarray, primary screen, cell lysate, human LULL1 lysate, 635/667 nm fluorescence (AID 1092); conditions: hLULL1 lysate binding, 635 nm fluorescence, higher = more signal;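 also: probe is lysate of COS7 cells overexpressing human LULL1; score merges per-feature 667 nm fluorescence with signal-to-noise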
[16] = E. coli growth modulation, two-sided OD650, primary screen, E. coli filamentation project, strain DRC41, 24 h (AID 1093); conditions: OD650, 24 h, higher = more signal, called active from +8 up or from −8 down;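 also: MC1000 strain lacking acrAB efflux and sulA so SOS filamentation is blocked; test concentration not given here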
[17] = small-molecule microarray binders of probe aLefty2, primary screen, biochemical, biotinylated probe, 635/667 nm fluorescence (AID 1094); conditions: higher = more signal;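 also: score merges spot fluorescence near 667 nm with spot signal-to-noise ratio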
[18] = test system: Noggin (protein binding on small-molecule microarray); test: Noggin binders on small-molecule microarray, primary screen, biochemical, 635/667 nm fluorescence (AID 1095); conditions: 635 nm fluorescence, higher = more signal;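 also: score merges 667 nm feature fluorescence with signal to noise over triplicate slides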
[19] = molecular target: Neurogenic locus notch homolog protein 3 (Homo sapiens) (UniProt Q9UM47); test: NOTCH3 binders on small-molecule microarray, primary screen, biochemical, 635/667 nm fluorescence (AID 1096); conditions: NOTCH3 binding, 635 nm fluorescence, higher = more signal
Sequence of Neurogenic locus notch homolog protein 3 (Homo sapiens) (Q9UM47 whole entry, looked up): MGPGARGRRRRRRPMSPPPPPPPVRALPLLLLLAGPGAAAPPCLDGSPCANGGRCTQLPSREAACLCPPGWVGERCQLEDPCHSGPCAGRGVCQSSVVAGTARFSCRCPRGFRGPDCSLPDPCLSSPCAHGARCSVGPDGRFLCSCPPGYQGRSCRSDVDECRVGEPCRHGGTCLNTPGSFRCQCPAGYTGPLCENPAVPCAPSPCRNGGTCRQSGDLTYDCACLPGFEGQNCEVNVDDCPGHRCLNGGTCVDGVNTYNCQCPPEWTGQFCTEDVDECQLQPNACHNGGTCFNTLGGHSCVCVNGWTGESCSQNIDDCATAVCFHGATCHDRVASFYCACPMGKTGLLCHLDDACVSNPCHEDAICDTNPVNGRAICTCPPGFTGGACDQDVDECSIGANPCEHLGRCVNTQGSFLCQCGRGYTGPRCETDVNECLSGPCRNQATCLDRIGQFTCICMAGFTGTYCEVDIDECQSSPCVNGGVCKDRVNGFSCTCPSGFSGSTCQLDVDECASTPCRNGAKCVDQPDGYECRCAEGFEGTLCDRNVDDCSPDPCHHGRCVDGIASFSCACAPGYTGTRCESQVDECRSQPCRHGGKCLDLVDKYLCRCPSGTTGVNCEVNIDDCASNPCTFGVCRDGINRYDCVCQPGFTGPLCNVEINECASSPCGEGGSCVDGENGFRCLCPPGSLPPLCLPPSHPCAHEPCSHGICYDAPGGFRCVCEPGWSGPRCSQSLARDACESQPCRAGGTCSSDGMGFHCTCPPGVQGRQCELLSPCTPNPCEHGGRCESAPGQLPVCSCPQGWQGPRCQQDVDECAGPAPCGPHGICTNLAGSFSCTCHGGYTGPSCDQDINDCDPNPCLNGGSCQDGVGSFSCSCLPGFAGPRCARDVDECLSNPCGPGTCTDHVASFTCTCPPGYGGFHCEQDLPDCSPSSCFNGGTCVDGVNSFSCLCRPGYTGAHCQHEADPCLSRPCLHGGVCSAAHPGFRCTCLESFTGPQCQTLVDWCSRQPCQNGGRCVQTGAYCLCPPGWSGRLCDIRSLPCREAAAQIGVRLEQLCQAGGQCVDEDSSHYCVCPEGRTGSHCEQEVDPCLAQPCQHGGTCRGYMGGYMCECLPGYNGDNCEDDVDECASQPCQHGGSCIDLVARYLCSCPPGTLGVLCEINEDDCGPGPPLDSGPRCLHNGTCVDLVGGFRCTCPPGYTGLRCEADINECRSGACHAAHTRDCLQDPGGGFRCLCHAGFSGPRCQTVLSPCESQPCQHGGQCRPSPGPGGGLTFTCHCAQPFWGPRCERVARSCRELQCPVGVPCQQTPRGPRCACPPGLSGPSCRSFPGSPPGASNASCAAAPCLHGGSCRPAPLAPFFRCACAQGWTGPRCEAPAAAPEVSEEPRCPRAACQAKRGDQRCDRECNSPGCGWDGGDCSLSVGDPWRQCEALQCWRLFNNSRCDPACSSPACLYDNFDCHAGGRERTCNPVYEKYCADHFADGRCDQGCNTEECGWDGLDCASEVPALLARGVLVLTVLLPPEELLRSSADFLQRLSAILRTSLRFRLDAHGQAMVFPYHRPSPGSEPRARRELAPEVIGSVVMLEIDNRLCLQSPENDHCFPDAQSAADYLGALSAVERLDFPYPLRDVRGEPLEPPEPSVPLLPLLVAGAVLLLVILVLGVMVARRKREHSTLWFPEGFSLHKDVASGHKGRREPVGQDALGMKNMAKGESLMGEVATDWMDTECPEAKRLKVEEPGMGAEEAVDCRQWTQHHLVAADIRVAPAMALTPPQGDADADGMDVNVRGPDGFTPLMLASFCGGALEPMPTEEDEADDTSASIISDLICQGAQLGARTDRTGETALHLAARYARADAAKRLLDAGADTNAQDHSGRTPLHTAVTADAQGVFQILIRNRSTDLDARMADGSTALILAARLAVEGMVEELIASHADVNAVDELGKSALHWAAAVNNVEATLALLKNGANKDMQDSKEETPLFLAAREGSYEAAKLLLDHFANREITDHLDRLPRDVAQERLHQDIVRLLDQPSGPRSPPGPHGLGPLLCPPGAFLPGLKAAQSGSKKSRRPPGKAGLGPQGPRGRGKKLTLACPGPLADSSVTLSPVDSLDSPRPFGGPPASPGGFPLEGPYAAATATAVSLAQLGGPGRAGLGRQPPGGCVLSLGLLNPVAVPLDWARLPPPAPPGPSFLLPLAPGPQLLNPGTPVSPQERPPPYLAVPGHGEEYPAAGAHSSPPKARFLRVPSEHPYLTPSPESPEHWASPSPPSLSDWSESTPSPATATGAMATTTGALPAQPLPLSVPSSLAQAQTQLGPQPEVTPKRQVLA

[20] = small-molecule microarray binders of probe aEGFR, primary screen, biochemical, biotinylated probe, 635/667 nm fluorescence (AID 1097); conditions: higher = more signal;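 also: probe is a biotinylated anti-EGFR antibody binding compounds printed on slides; score combines fluorescence near 667 nm and signal to noise of each spot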

Compound	composite z-score [1]	composite z-score [2]	composite z-score [3]	composite z-score [4]	composite z-score [5]	composite z-score [6]	composite z-score [7]	z-score [8]	composite z-score [9]	composite z-score [10]	composite z-score [11]	z-score [12]	z-score [13]	z-score [14]	composite z-score [15]	z-score [16]	composite z-score [17]	composite z-score [18]	composite z-score [19]	composite z-score [20]
COC(=O)[C@H](C)NC(=O)CCC1CC(OC(=O)NCc2cccc3ccccc23)CC2(CCCC(COC(=O)NCCc3ccc(Cl)cc3)O2)O1 (stereo not given in full)	-0.489	-0.0486	-0.0788	0.487	1.09	0.567	0.73	1.93 (inactive)	0.171	-0.0994	1.27	-0.915 (inactive)	-0.253 (inactive)	0.511 (inactive)	1.57	0.129 (inactive)	-0.145	0.328	1.13	-0.0967
CCOC(=O)[C@H](Cc1ccccc1)NC(=O)CCC1CC(OC(=O)NCc2ccc3c(c2)OCO3)CC2(CCCC(COC(=O)NCC(c3ccccc3)c3ccccc3)O2)O1 (stereo not given in full)	-0.655	0.805	-0.151	0.211	0.883	0.716	1.03	1.26 (inactive)	0.359	-0.306	1.16	0.668 (inactive)	0.9 (inactive)	0.687 (inactive)	2.34	0.454 (inactive)	-0.0485	0.955	1.06	-0.157
CCOC(=O)[C@H](Cc1ccccc1)NC(=O)CCC1CC(OC(=O)NCc2ccc3c(c2)OCO3)CC2(CCCC(COC(=O)NCc3ccccc3)O2)O1 (stereo not given in full)	-0.0824	0.204	-0.0103	0.697	0.808	0.317	0.718	1.54 (inactive)	0.393	0.0505	1.06	0.284 (inactive)	0.158 (inactive)	0.942 (inactive)	1.27	0.641 (inactive)	-0.0174	0.573	0.941	-0.0084
CCN1C(=O)[C@H]2[C@H]3[C@H](O)[C@H](O)CC(=NOC(C)CN4CCCCc5nc(C)c(C)cc54)[C@@H]3CC[C@H]2C1=O (stereo not given in full)	-0.698	0.532	-0.138	0.223	0.462	-0.531	-0.274	0.682 (inactive)	0.253	0.119	0.708	0.12 (inactive)	0.634 (inactive)	0.403 (inactive)	-0.414	1.03 (inactive)	-0.0977	0.732	0.398	0.126
CO[C@@H]1COC(=O)CC=C[C@@H](C)[C@@H]2C=C[C@H](O)[C@@H](COC(=O)CCC[C@H]1C)O2	-0.29	1.11	-0.146	-0.14	-0.117	-0.582	-0.167	-0.414 (inactive)	0.246	-0.261	1.43	-0.199 (inactive)	0.498 (inactive)	-0.181 (inactive)	-1.78	0.206 (inactive)	-0.075	1.65	-0.076	-0.15
O=C(NN=C1C[C@@H](O)[C@@H](O)[C@@H]2[C@@H]3C(=O)N(c4cccc(Oc5ccccc5)c4)C(=O)[C@@H]3CC[C@H]12)OCc1ccccc1	-0.0678	0.249	-0.101	0.0108	0.176	0.301	-0.533	0.723 (inactive)	0.182	-0.249	-0.425	0.686 (inactive)	-0.141 (inactive)	-0.669 (inactive)	0.415	1.24 (inactive)	-0.0812	0.53	0.305	-0.152
COC(=O)CC=C[C@@H](C)[C@@H](C=NO[C@@H](C)c1cc(-c2c(C)cc(C)cc2C)no1)OC	1.46	-1.99	-0.159	-0.806	-1.69	-0.674	-0.714	0.8 (inactive)	-0.358	-0.0672	-1.43	-0.0365 (inactive)	-0.875 (inactive)	0.599 (inactive)	-1.2	-0.622 (inactive)	-0.047	-0.119	-0.75	-0.419
C/C=C\[C@@H](NCc1ccccc1Br)[C@@H](O)Cc1ccccc1	1.08	-0.441	-0.151	-0.75	-1.46	-0.0182	-0.537	-0.445 (inactive)	-0.336	-0.236	-0.0523	-1.81 (inactive)	-13.8 (active)	-1.64 (inactive)	-0.0942	-0.734 (inactive)	0.149	-1.52	-0.735	-0.455
CC(C)[C@@H](OCc1ccccc1)[C@H](C)C=NOC[C@@H](C)[C@H](OCc1ccccc1)C(C)C	-0.539	0.0717	-0.164	0.31	0.303	0.106	-0.44	-0.108 (inactive)	-0.0889	-0.131	0.341	0.0268 (inactive)	0.893 (inactive)	0.338 (inactive)	-0.218	0.413 (inactive)	-0.0862	0.367	0.421	-0.0234
